According to publication PMC5540273 (PLoS ONE, 2017):

Assays:
Conditions in all cases: concentration: 1 μM, replicates: in singlicate; n = 1
DAPK2 = test system: DAPK2
DAPK3 = test system: DAPK3
DCAMKL1 = test system: T1, DCAMKL1
T1 construct: gene DCLK1

DCAMKL2 = test system: T2, DCAMKL2
T2 construct: gene DCLK2

DCAMKL3 = test system: T3, DCAMKL3
T3 construct: gene DCLK3

DDR1 = test system: DDR1
DDR2 = test system: DDR2
DLK = test system: T4, DLK
T4 construct: gene MAP3K12

DMPK2 = test system: T5, DMPK2
T5 construct: gene CDC42BPG

DMPK = test system: DMPK
DRAK1 = test system: T6, DRAK1
T6 construct: gene STK17A

DRAK2 = test system: T7, DRAK2
T7 construct: gene STK17B

DYRK1A = test system: DYRK1A
DYRK1B = test system: DYRK1B
DYRK2 = test system: DYRK2
EGFR = test system: EGFR
EIF2AK1 = test system: EIF2AK1
EPHA1 = test system: EPHA1
EPHA2 = test system: EPHA2
EPHA3 = test system: EPHA3
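Note: KINOMEscan kinase panel screen.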

Structure (SMILES)	%Inh (DAPK2)	%Inh (DAPK3)	%Inh (DCAMKL1)	%Inh (DCAMKL2)	%Inh (DCAMKL3)	%Inh (DDR1)	%Inh (DDR2)	%Inh (DLK)	%Inh (DMPK2)	%Inh (DMPK)	%Inh (DRAK1)	%Inh (DRAK2)	%Inh (DYRK1A)	%Inh (DYRK1B)	%Inh (DYRK2)	%Inh (EGFR)	%Inh (EIF2AK1)	%Inh (EPHA1)	%Inh (EPHA2)	%Inh (EPHA3)
COc1cc2ncn(-c3cc(OCC4CCCO4)c(C(N)=O)s3)c2cc1OC (centres unmarked) [GSK204607]	0%	2%	18%	0%	0%	0%	21%	33%	0%	0%	0%	0%	0%	0%	14%	20%	0%	3%	10%	16%
COc1ccc(CNC(=O)NC2CCN(c3ccnc(Nc4cc(OC)c(OC)c(OC)c4)n3)C2)cc1 (centres unmarked) [GSK1379748]	0%	10%	5%	0%	0%	1%	45%	100%	2%	0%	10%	0%	6%	32%	0%	31%	0%	1%	14%	0%
Fc1cc(Cl)ccc1Nc1ccnc2cc(I)ccc12 [GW551191]	0%	9%	15%	0%	0%	33%	8%	27%	8%	21%	0%	0%	33%	60%	4%	21%	0%	71%	26%	0%
NC(=O)c1nnc2ccccc2c1N	10%	6%	9%	30%	0%	0%	11%	18%	0%	0%	41%	33%	29%	16%	39%	0%	0%	14%	10%	0%
Fc1cc(Cl)ccc1Nc1ccnc2cc(-c3ccc(CN4CCCCC4)o3)ccc12 [GW560116]	0%	25%	0%	14%	0%	27%	36%	36%	0%	0%	33%	0%	0%	0%	9%	27%	0%	43%	6%	33%
Cc1cccc(-c2nc(Nc3cccc(C(N)=O)c3)c3ccccc3n2)n1 [GW876019]	0%	17%	36%	0%	29%	29%	8%	0%	0%	0%	8%	28%	6%	65%	34%	15%	0%	57%	32%	0%
COc1cc2nccc(Nc3ccc(NC(=O)c4ccc(C)cc4)c(O)c3)c2cc1OC.Cl [GW440132]	8%	19%	8%	7%	16%	0%	5%	6%	0%	0%	0%	0%	11%	7%	18%	0%	0%	17%	8%	0%
COc1cccc(NC(=O)NC2CCN(c3ccnc(Nc4ccc(F)cc4)n3)C2)c1 (centres unmarked) [GSK1379721]	0%	2%	11%	2%	0%	17%	38%	0%	13%	0%	0%	0%	0%	30%	26%	17%	0%	12%	0%	0%
Cc1cc(-c2ccc3c(c2)CC[C@@H](N[C@@H](C)c2ccccc2)C3)cnc1N.Cl [GW412617]	0%	0%	0%	0%	0%	14%	25%	87%	4%	6%	0%	11%	19%	17%	0%	31%	0%	14%	14%	0%
Cc1cccc(-c2cc(Nc3ccncc3)c3ccccc3n2)n1 [GSK223675]	0%	9%	3%	0%	1%	9%	0%	0%	7%	0%	0%	0%	8%	0%	18%	17%	0%	4%	0%	0%
